# Compound activity deposited in PubChem BioAssay by several laboratories.
# 3CLpro inhibitor = SARS-CoV 3CLpro protease inhibition; P0C6X7; inhibition, % at 6 µM; actives 0.14% (n = 290,000); recombinant SARS-CoV 3CLpro, quenched FRET peptide cleavage; in the data active means inhibition above about 12%
# Mtb BioA inh = inhibitors of Mycobacterium tuberculosis BioA enzyme; purified M. tuberculosis BioA enzyme, plate reader; inhibition, % at 9.99 µM; actives 0.096% (n = 360,000); in the data active means inhibition above about 40%
# GDH-TPI inh = counter-screen for M. tuberculosis FBA inhibitors: GDH-TPI coupled enzymes. GDH-TPI coupled enzyme counterscreen, NADH absorbance. inhibition, % at 4.8 µM. actives 1.2% (n = 360,000); in the data active means inhibition above about 30%;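 further: 0% = DMSO wells and 100% = wells lacking the enzyme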
# FadD28 binding = inhibitors of Mycobacterium tuberculosis FadD28 bisubstrate binding; FadD28 bisubstrate probe binding, fluorescence polarization; inhibition, % at 12.5 µM; actives 0.22% (n = 360,000); AID 588549; in the data active means inhibition above about 8.5%, passing the limit was not always enough
# Mtb FBA inh = Mtb fructose-bisphosphate aldolase inhibition; P9WQA3; purified M. tuberculosis FBA, fluorescence read-out; inhibition, % at 1 µM; actives 2.3% (n = 360,000); in the data active means inhibition above about 27%;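 further: 0% = vehicle and 100% = reference inhibitor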
# Target sequence (P9WQA3 whole entry, looked up): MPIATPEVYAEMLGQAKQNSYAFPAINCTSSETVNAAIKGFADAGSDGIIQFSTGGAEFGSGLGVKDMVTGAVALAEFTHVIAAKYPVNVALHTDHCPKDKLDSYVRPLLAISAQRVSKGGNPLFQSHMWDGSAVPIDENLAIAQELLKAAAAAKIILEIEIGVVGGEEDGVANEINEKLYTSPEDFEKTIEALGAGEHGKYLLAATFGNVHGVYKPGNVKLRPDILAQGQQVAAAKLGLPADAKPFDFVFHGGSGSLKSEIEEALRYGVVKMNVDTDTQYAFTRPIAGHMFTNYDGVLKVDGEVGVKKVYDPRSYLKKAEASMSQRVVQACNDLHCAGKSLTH
# * marks the source's active call; other numbers are inactive results; u = inconclusive; x = no result shown; + = active, no number. Compounds with a hit are over-represented: about 3.1% of the library has one in this group of screens.
SMILES,3CLpro inhibitor,Mtb BioA inh,GDH-TPI inh,FadD28 binding,Mtb FBA inh
COc1cc(/C=N/NC(=O)c2cc(-c3ccccc3)nc3ccccc23)ccc1O,0,1,46*,-3,8
COc1ccc(C=Nc2cccc3c(=O)[nH][nH]c(=O)c23)c2ccccc12,4,0,31*,0,5
COc1cc2cc(CN(Cc3cccnc3)C(=O)Nc3ccccc3)c(=O)[nH]c2cc1OC,-4,x,-3,-9,10
COC(=O)Cc1[nH]n(-c2ccccc2)c(=O)c1C=Nc1ccc(C)cc1,2,-2,40*,-1,3
COc1ccccc1C(=O)N/N=C/c1ccc2c(c1)OCO2,-4,0,9,-5,-1
O=C(NCCCN1CCCC1=O)c1cc(-c2ccc(F)cc2)nc2ccccc12,x,2,22,-3,19
COc1ccc(/C=N\NC(=S)SCN2C(=O)C3CCC(C)(C2=O)C3(C)C)cc1 (configuration not stated),1,-1,46*,-1,0
Cc1ccccc1N(CC(=O)NC1CCCCC1)C(=O)c1csnn1,8,4,-2,-1,0
CC(=O)C1=C(O)C(=O)N(CCO)C1c1ccccc1 (configuration not stated),4,-1,47*,-1,1
CC1(C)Cc2c(c(-c3ccco3)nc3sc4c(NCC5CCCO5)ncnc4c23)CO1 (configuration not stated),3,x,26,-7,14
Cc1cc(O)c2c(C)c(CC(=O)N3CCN(C(=O)C4COc5ccccc5O4)CC3)c(=O)oc2c1 (configuration not stated),-2,0,19,-2,-1
CC(C)CNC(=O)COc1ccc2c3c(c(=O)oc2c1)CCC3,4,3,9,0,19
Cc1ccc(C(=O)OCC(=O)Nc2ccccc2Cl)c(O)c1,3,x,6,-1,8
COc1ccc(C(=O)/C=C/Nc2cc(C)on2)cc1,-2,2,41*,-3,0
Cc1noc(C)c1NC(=O)Nc1ccc2c(c1)C(=O)N([C@@H](C)CO)C[C@@H](C)[C@@H](CN(C)C(=O)Nc1ccc3c(c1)OCO3)OCCCC[C@@H](C)O2,x,6,x,x,x
O=C(N[C@H]1CC[C@@H](CCNC(=O)C2CCOCC2)O[C@H]1CO)c1ccccn1,x,-3,x,x,x
COc1cccc(S(=O)(=O)N[C@@H]2CC[C@H](CCNC(=O)Nc3cc(F)ccc3F)O[C@H]2CO)c1,x,3,x,x,x
COc1ccc2cc(C3=CC(=O)CCC3)ccc2c1,x,0,31*,-4,23
CCN(C(=O)COC(=O)c1cc2ccccc2cc1O)C1CCS(=O)(=O)C1 (configuration not stated),0,-1,-7,-5,-1
Cc1cccc(-c2cc3nc(C)cc(C)n3n2)c1,-6,x,6,-1,11
O=C(c1ccco1)c1cn(CC(=O)N2CCCCCC2)c2ccccc12,6,0,38*,0,-3
O=C(Oc1ccc2ccccc2c1)c1cncc(Br)c1,-2,x,4,3,2
COc1ccc(-c2cc(C(=O)NCCCN3CCCC3=O)c3ccccc3n2)cc1,x,-1,16,0,69*
O=C(C[C@@H]1C[C@@H]2c3cc(NC(=O)C4CCOCC4)ccc3O[C@@H]2[C@H](CO)O1)NCc1ccccc1F,x,-1,x,x,x
c1ccc(Cn2ccc(-c3cnc(-c4ccccc4)s3)n2)cc1,2,x,18,-3,182*
SMILES,3CLpro inhibitor,Mtb BioA inh,GDH-TPI inh,FadD28 binding,Mtb FBA inh
Cc1ccc(C)c(-n2c(C)cc(/C=N/NC(=O)c3c(C)nc4cc(C)ccn34)c2C)c1,2,-2,39*,-2,2
C[C@H](CO)N1C[C@H](C)[C@H](CN(C)Cc2cccc(F)c2)Oc2ncc(-c3cccc(F)c3)cc2C1=O,x,4,x,x,x
Cc1ccc(S(=O)(=O)c2cc3c(=O)n4ccccc4nc3n(CC3CCCO3)c2=N)cc1 (configuration not stated),-7,x,x,x,x
COc1ccc(OC)c(N=CC2=C(O)CC(C)(C)CC2=O)c1,-5,x,39*,-2,3
Cc1cc(=O)oc2c3c(cc(OCC(=O)N4CCC(C(=O)O)CC4)c12)OC(C)(C)CC3,-3,0,22,1,+
CCNC(=S)N/N=C(\C)c1cc2ccccc2o1,3,x,47*,-1,-4
C[C@H](CO)N1C[C@H](C)[C@H](CN(C)C(=O)CC2CC2)Oc2cc(-c3cccnc3)ccc2S1(=O)=O,x,2,x,x,x
COc1ccc(S(=O)(=O)Nc2ccc3c(c2)C(=O)N([C@@H](C)CO)C[C@@H](C)[C@H](CN(C)Cc2ccc4c(c2)OCO4)OCCCC[C@@H](C)O3)cc1,x,0,x,x,x
C[C@H](CO)N1C[C@H](C)[C@H](CN(C)Cc2ccc(C(F)(F)F)cc2)OCCCC[C@H](C)Oc2ccc(NC(=O)CCCN(C)C)cc2C1=O,x,5,x,x,x
Nc1ccc2nc(-c3cccs3)[nH]c2c1,-3,-1,29,-3,+
C=CCn1c(SCCN2C(=O)c3ccccc3C2=O)nc2scc(-c3ccc(F)cc3)c2c1=O,x,x,-3,-1,4
CCCNC(=O)C[C@@H]1C[C@@H]2c3cc(NS(=O)(=O)c4ccccc4)ccc3O[C@@H]2[C@@H](CO)O1,x,0,x,x,x
CCS(=O)(=O)c1nc(S(=O)(=O)c2ccc(C)cc2)c(NCCCN2CCCC2=O)s1,5,1,8,-2,3
CCc1c(C)c(C#N)c2nc3ccccc3n2c1NC,-2,x,4,-2,3
CCc1c(C)c2cc(Cl)c(O)c(CN(CC)CC)c2oc1=O,-4,1,13,-3,+
CCOC(=O)CCc1c(C)nc2c(c(C)nn2-c2ccc(C)cc2)c1C,4,1,0,1,8
CCCOC(=O)c1ccc(NC(=O)c2cc(OC)c(OC)c(OC)c2Br)cc1,6,-1,4,13*,-2
CCCc1cc(NCCN(C)C)n2c(nc3ccccc32)c1C#N,-9,0,12,-3,162*
CSc1nc(SCC(=O)O)c2c3c(sc2n1)COC(C)(C)C3,-3,-1,14,0,5
Cc1cc(N/N=C/c2ccc(O)cc2O)nc(-n2nc(C)cc2C)n1,-1,-2,36*,0,0
O=C(CCCN1C(=O)/C(=C/c2ccco2)SC1=S)Nc1cccc(C(=O)O)c1,2,x,6,18*,-1
Oc1ccc(/C=N/Nc2ccc(Cl)nn2)cc1O,3,x,32*,0,1
Cc1ccc(C(O)c2ncc(-c3ccc4ccccc4c3)[nH]2)c(C)c1 (configuration not stated),x,0,4,-2,16
O=C(O)c1ccc(N=c2oc3cc(O)ccc3cc2C(=O)NCc2ccccc2)cc1,-1,x,13,u,+
C[C@@H]1CN([C@@H](C)CO)C(=O)c2cc(NC(=O)CCN3CCOCC3)ccc2O[C@@H]1CN(C)CC1CC1,x,-6,x,x,x
Cc1ccc(C)n1-c1nccc(-c2ccco2)n1,2,2,6,0,158*
